# Source: PubChem
# LDHA inh – LDHA (human) enzyme inhibition | P00338 | purified LDHA, NADH/diaphorase-resazurin fluorescence; stronger effect = lower value | activity change, % (values are at about 110 or 230 µM) | 480,000 compounds, 0.15% hits; in the data active = activity change below about -30%; inconclusive = mostly about -25% to -30%;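 also: plate controls were DMSO wells for no effect and wells without enzyme for full effect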
#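 Remaining NADH was detected by diaphorase (0.133 mg/mL) converting 37 µM resazurin to fluorescent resorufin, read at 0 and 20 minutes. The preceding 5-minute room-temperature reaction used 2 nM LDHA, 0.2 mM sodium pyruvate and 0.06 mM NADH at pH 7.4.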
# Mito fusion act – mitochondrial division inhibition or fusion activation. S. cerevisiae fusion-defective mutant growth rescue, CellTiterGlo 48 h. Potency, µM (titrated, usually from 46.1 µM), inactives show at the highest dose growth rescue (activation), hits mostly activators. 320,000 compounds, 0.23% hits. AID 485298; also: potency is read from the fitted curve at half-maximal effect; % of control where 0% means no effect; nearly all actives have a fitted effect of over 45% in size
#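 Yeast fusion mutant, YPEG (non-fermentable carbon), compound, 48 h at 37C non-permissive; CellTiterGlo added, 10 min RT, luminescence read. Rescued growth = division inhibition.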
# RGS4 inhibitor – blocks human RGS4-accelerated GTP hydrolysis; P49798; Transcreener GDP fluorescence polarization, RGS4-accelerated GTP hydrolysis; Potency, µM (doses to about 114 µM), for inactives: at the top dose activity change, negative = inhibition, hits mostly inhibitors; 390,000 compounds, 0.039% hits; also: potency is read from the fitted curve at half-maximal effect; % is scaled to controls: 0 for no effect and ±100 for the full control effect; nearly all actives have a fitted effect of over 75% in size
#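 MLSMR compounds (23 nl, pin-transferred) preincubated 10 min at room temperature with a 500nM (2x) first reagent, then RGS4 at 900nM (2x) plus Transcreener GDP mix added; fluorescence polarization (620/688 nm) read before and after 90 min at 30 °C.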
# mIDH1 inhibitor – blocks human mutant IDH1 R132H enzyme; O75874; IDH1-R132H enzyme, NADPH consumption, diaphorase/resazurin fluorescence; Potency, µM (titrated, usually from 76.6 µM), inactives show at the highest dose activity change, negative = inhibition, hits mostly inhibitors; 390,000 compounds, 0.093% hits; also: potency is read from the fitted curve at half-maximal effect; % is scaled to controls: 0 for no effect and ±100 for the full control effect; nearly all actives have a fitted effect of over 65% in size
#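 IDH1-R132H (0.5 ug/mL dispensed) in pH 7.5 Tris buffer was preincubated 30 min with compound, then given a substrate mix of 0.016 mM NADPH and 2 mM alpha-KG for 80 min at room temperature; remaining NADPH was read by diaphorase/resazurin fluorescence.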
# ClpP mod – qHTS Assay for Activators of ClpP | ATP-dependent Clp protease proteolytic subunit (Bacillus subtilis (strain 168)), P80244 | purified B. subtilis ClpP, FRET peptide cleavage, 20 min | Potency, µM (series often up to 57.5 µM), for the others: top-dose activity change, negative = active | 340,000 compounds, 1.9% hits | AID 651965, 2013; active = well fitted falling curve with a large enough effect; inconclusive = small, poorly fitted or top-dose-only effect; inactive = no such curve, though single readings can be large or run the other way; also: potency is read from the fitted curve at half-maximal effect; the source files actives as falling curves though it sought activators and does not explain the sign; nearly all actives have a fitted effect of over 65% in size
#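 Buffer: 100 mM Tris/HCl pH8, 100 mM KCl, 0.05% low protease BSA, 2.5% glycerol, 0.01% Tween-20. ClpP 10 microg/mL final; 20 min RT; delta FRET normalized to ADEP and DMSO controls.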
# S-ASM inh – inhibitors of human secretory acid sphingomyelinase | P17405 | placental ASM, HMU-PC fluorogenic substrate, 60 min | Potency, µM (doses to about 57.5 µM), without a hit: at the top dose activity change, negative = inhibition, hits mostly inhibitors | 340,000 compounds, 0.006% hits | AID 504937; also: potency is read from the fitted curve at half-maximal effect
# Target sequence (P17405 47-631 limits assumed): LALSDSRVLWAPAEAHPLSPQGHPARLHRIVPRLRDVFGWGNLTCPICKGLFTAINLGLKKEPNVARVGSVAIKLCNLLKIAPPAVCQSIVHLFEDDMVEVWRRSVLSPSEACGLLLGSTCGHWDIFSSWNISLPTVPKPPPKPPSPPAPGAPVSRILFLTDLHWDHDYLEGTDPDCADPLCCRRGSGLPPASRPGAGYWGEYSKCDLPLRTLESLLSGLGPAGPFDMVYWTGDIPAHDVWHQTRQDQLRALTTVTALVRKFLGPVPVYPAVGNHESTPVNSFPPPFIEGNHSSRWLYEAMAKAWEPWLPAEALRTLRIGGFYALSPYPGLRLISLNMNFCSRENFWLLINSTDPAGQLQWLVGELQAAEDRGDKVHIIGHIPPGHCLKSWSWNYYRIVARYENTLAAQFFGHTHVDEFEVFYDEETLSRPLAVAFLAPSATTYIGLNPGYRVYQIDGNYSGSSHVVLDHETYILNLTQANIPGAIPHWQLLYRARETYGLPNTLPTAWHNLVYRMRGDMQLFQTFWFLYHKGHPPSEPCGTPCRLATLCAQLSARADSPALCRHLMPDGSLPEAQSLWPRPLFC
#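 Human placenta-derived ASM preincubated with compound 10 min at room temperature, then reacted with 9 uM (final) fluorogenic HMU-PC substrate for 60 min at 37 C. Stop solution raises pH to 10; fluorescence read at Ex 386/Em 447 nm.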
# Active calls of the source: *; i = inactive; ? = inconclusive; . = no result given; ! = not confirmed by another sample; [ ] = remark or other dose. This is one part of a sample in which hits are shown more often than they occur. Unless noted, calls follow the shape of the dose curve; as a rule, active = well fitted curve in the direction sought with a large enough effect; inconclusive = small, poorly fitted or top-dose-only effect, or another doubt; inactive = no such curve, though single readings can be large; an effect the other way counts as inactive or inconclusive.
SMILES,LDHA inh,Mito fusion act,RGS4 inhibitor,mIDH1 inhibitor,ClpP mod,S-ASM inh
Cc1ccc(C(=O)Nc2ccc3nc(SCC(=O)N4CCCc5ccccc54)sc3c2)cc1,-1,.,13%,-8%,20µM*,.
COc1ccc2oc(C(=O)OCC(=O)N(C)Cc3ccccc3)c(C)c2c1,-8,8%,-6%,0%,28µM*,.
CCC/C=N/NC(=O)CCCC(=O)N/N=C/CCC,7,.,.,.,.,.
COc1ccc(C2CC(c3ccc(Br)cc3)=NN2C(=O)c2cccnc2)cc1 (stereo not drawn),-3,18µM*,-34%,0%,0%,-6%
CN(CC(=O)Nc1cccc(F)c1)C(=O)CCN1C(=O)C2CC=CCC2C1=O (stereo not drawn),-17,-5%,-8%,-14%,-2%,2%
Cc1nn(-c2ccc(F)cc2F)c2c1-c1nc(N3CCCC3)ncc1CC2,4,5%,-12%,9%,32µM*,49%
Cc1ccccc1NC(=O)c1ccc(NC(=O)C2CCCO2)cc1 (stereo not drawn),-5,2%,-1%,-4%,16µM*,5%
CCCCCCC(C)Oc1ccc(-c2ccc(-c3ccc(CCCCC)cc3)nc2)cc1 (stereo not drawn),4,.,.,.,.,.
O=C(O)c1cnc(-c2ccccc2)nc1Sc1cccc(Cl)c1,-22,17%,-14%[56.9 µM],-5%,-3%,10%
COc1ccc(OC)c(NS(=O)(=O)c2cc(C(=O)N3CCCCC3)cs2)c1,-21,.,.,.,.,.
CCOC(=O)NC1(C(F)(F)F)NC(=O)N(c2ccc(F)cc2)C1=O (stereo not drawn),-7,-5%,32%,-3%,35µM*,6%
O=C(O)/C=C/c1ccc(Cl)c(C(F)(F)F)c1,3,.,.,.,.,.
C=CCNC(=O)NC(=O)CSc1nc(C2CC2)nc2ccccc12,8,.,.,.,.,.
O=C(NCCCN1CCOCC1)c1ccc(Br)cc1Br,.,2%,.,.,.,.
Cc1ccc(S(=O)(=O)c2n[nH]n3c2nc(=O)c2ccccc23)cc1,-6,-6%,-18%,7%,16µM*,35%
Cc1ccc2c(c1)C(C)CC(C)(C)N2C(=O)CN1CCN(C)CC1 (stereo not drawn),-40*,-8%,11%,3%,1%,-2%
O=C(NCc1ccccc1)Nc1cccn(Cc2cccc(F)c2)c1=O,-4,-7%,10%,-3%,35µM*,2%
COCCNC(=O)c1c(N)n(-c2ccccc2)c2nc3ccccc3nc12,1,0%,13%,2%,18µM*,i
CN(c1ccc(F)cc1)S(=O)(=O)c1ccc2[nH]cc(C(=O)O)c(=O)c2c1,-30*,-4%,30%,-3%,-21%,4%
CC1(c2ccc3c(c2)OCO3)NC(=O)N(CC(=O)Nc2ccccc2[N+](=O)[O-])C1=O (stereo not drawn),-7,5%,-3%,0%,1%,10%
COC(=O)c1cc2c(C)nn(C)c2s1,-6,5.6µM*,-1%,3%,.,1%
CCCN(CC1CC1)C(=O)CSc1nnc(-c2cc(-c3cccs3)nc3ccccc23)o1,-3,1%,-13%,0%,25µM*,395%
COc1cc2c(cc1OC)-c1c(c(C(=O)NCCN3CCOCC3)nn1-c1cccc(Cl)c1)C2,5,.,.,.,.,.
CC(C)OC(=O)/C(C#N)=C/c1c[nH]c2ccccc12,-32*!,?,-27%,7%,?,0%
CC(C)Cn1c(N)c(C(=O)NCC2CCCO2)c2nc3ccccc3nc21 (stereo not drawn),15,12%,-4%[11.4 µM],5%,28µM*,i
CS(=O)(=O)CCC(C(=O)NC1CCN(Cc2ccccc2)CC1)N1Cc2ccccc2C1=O (stereo not drawn),4,.,.,.,.,.
CC(C(=O)N(C)CC(=O)Nc1ccccc1C(F)(F)F)N1CCN(c2cccc(Cl)c2)CC1 (stereo not drawn),3,.,.,.,.,.
